Source: PubChem
Only some compounds are listed: those with a hit (about 2.4% of all), similar ones and a draw of the others.
D2 PAM-1: HTS Assay for Positive Allosteric Modulators of the Human D2 Dopamine Receptor: Primary Screen for Potentiators | D(2) dopamine receptor (Homo sapiens), P14416 | HEK293 T-REx D2, calcium flux, EC20 dopamine potentiation | potentiation, % at 10 µM | 340,000 tested, 0.34% active | AID 485347, 2010;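 active = potentiation over 3 SD above the plate norm, cut at about 30% in these data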
Target sequence (P14416 whole entry, looked up): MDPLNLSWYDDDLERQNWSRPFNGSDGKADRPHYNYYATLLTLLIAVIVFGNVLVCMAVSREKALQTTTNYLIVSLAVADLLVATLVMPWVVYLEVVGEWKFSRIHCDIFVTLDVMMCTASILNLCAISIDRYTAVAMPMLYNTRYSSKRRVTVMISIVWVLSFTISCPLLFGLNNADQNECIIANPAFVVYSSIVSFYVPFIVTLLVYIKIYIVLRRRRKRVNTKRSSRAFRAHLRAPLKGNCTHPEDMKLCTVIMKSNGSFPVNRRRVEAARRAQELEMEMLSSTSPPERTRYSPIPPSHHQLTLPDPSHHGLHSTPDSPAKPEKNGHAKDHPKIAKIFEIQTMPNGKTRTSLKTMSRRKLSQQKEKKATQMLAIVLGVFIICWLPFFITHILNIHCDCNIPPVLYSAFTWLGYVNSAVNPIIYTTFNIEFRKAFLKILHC
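Tetracycline-induced Hek293 Trex D2 cells, force-coupled to calcium, loaded with no-wash calcium dye. Compound added with 180 s kinetic read for agonism, then EC20 dopamine and a further 180 s read for potentiation.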
D2 ag-1: HTS Assay for Allosteric Agonists of the Human D2 Dopamine Receptor: Primary Screen for Agonists. D(2) dopamine receptor (Homo sapiens), P14416. HEK293 T-REx D2 cells, calcium flux agonist mode. activation, % at 2 µM. 340,000 tested, 0.53% active;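 active = activation over 3 SD above normal in the single-dose calcium agonist read, cut at about 30% in these data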
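Tetracycline-induced HEK293 T-REx cells with force-coupled D2 receptor, plated overnight at 30 C, loaded with no-wash calcium dye. After a 10 s baseline, compound was pin-added and calcium flux read kinetically for 180 s; calcium rises flagged agonists.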
D2 PAM-2: Beta-Arrestin HTS for Positive Allosteric Modulators of the Human D2 Dopamine Receptor: Potentiators; D(2) dopamine receptor (Homo sapiens), P14416; DiscoveRx D2 beta-arrestin cells, luminescence, 90 min; 100% = 57 uM dopamine signal; potentiation, % (test concentration not listed); 360,000 tested, 0.23% active; in the data active = potentiation above about 50%
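PathHunter D2 cells, attached overnight at 37 deg C, received compound in DMSO plus dopamine at EC20 (50 nM final) for 90 min at 37 deg C. Beta-arrestin recruitment was read as luminescence after 1 h with detection reagent at ambient temperature.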
D2 antagonist: HTS Assay for Allosteric Antagonists of the Human D2 Dopamine Receptor: Primary Screen for Antagonists; D(2) dopamine receptor (Homo sapiens), P14416; HEK293 TREx D2 cells, calcium flux, dopamine EC80; inhibition, % at 10 µM; 340,000 tested, 2% active; AID 485344, 2010; in the data active = inhibition above about 30%; inactive = below that, where a call was filed
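Calcium mobilization kinetics were recorded at 1 s intervals in tetracycline-induced HEK293 T-REx D2 cells, first for 180 s after compound addition and then 180 s after EC80 dopamine.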
D2 ag-2: Beta-Arrestin HTS for Positive Allosteric Modulators of the Human D2 Dopamine Receptor: Agonists; DiscoveRx PathHunter D2 beta-arrestin, luminescence, 90 min; 100% = 57 uM dopamine signal; activation, % (test concentration not listed); 360,000 tested, 0.084% active; in the data active = activation above about 40%
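Agonist mode: compounds alone added to overnight-plated D2 PathHunter cells for 90 min at 37 C, with 57 uM final dopamine (EC100) defining full response. Beta-arrestin recruitment detected by chemiluminescent reagent, read after 1 h at ambient temperature.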
Large screens that a line does not name were inactive; ! = not active in a repeat.

O=C(O)CCc1ccc(-c2cccs2)n1CCC(=O)O	none
COc1ccc(-c2noc(-c3cc(C(C)C)[nH]n3)n2)cc1	none (no result: D2 PAM-2, D2 antagonist, D2 ag-2)
Cc1cc2nc(C3CCCN(C(=S)Nc4ccccc4)C3)[nH]c2cc1C (configuration not stated)	D2 antagonist 31.0
O=C(NCCc1ccc(Cl)cc1)c1ccc(CS(=O)(=O)c2ccc(Cl)cc2)o1	none (no result: D2 ag-1, D2 PAM-2, D2 antagonist, D2 ag-2)
Cc1ccc(C)c(CN2CCC(CNC(=O)C(CC(C)C)N3Cc4ccccc4C3=O)CC2)c1 (configuration not stated)	none (no result: D2 PAM-2, D2 antagonist, D2 ag-2)
CCc1cc(C(=O)NCC(c2ccco2)N2CCCCC2)sc1C (configuration not stated)	D2 antagonist 39
CC1=C(C(=O)OCCOc2ccccc2)C(c2coc3ccccc3c2=O)C2=C(CCCC2=O)N1 (configuration not stated)	D2 PAM-1 43
CC(C)(C)C1CCc2c(sc(NC(=O)Cn3nnc(-c4cccc(C(F)(F)F)c4)n3)c2C#N)C1 (configuration not stated)	none (no result: D2 PAM-2, D2 antagonist, D2 ag-2)
CCC(C)(C)NC(=O)CN(Cc1ccc2c(c1)OCO2)C(=O)CCC(=O)Nc1cc(C)ccn1	D2 antagonist 42
COc1ccc(OC)c(CN2CCN(CCCc3ccccc3)C(CCO)C2)c1 (configuration not stated)	D2 antagonist 69
COc1ccccc1N1CCN(Cc2ccc(-c3ccccc3[N+](=O)[O-])o2)CC1	D2 antagonist 85.6
Cc1ccsc1/C=N\NC(=O)CCc1c(C)n[nH]c1C	none
O=C(Nc1nccs1)c1cccc(N2C(=O)c3cccc4c([N+](=O)[O-])ccc(c34)C2=O)c1	D2 PAM-2 75
CCN(C1CCCCC1)S(=O)(=O)c1ccc(S(=O)(=O)NCc2ccncc2)cc1	none (no result: D2 PAM-1, D2 ag-1, D2 antagonist)
Cc1ccc(C(=O)NCC(c2ccco2)N2CCCCC2)s1 (configuration not stated)	D2 antagonist 36
CCN(CC)c1ccc(NC(=O)c2c(C)nn(-c3ccc(F)cc3)c2-n2cccc2)c(C)c1	none (no result: D2 PAM-2, D2 antagonist, D2 ag-2)
CCCS(=O)(=O)NC(=O)C1(C)CCN(C(=O)COc2ccc(Cl)cc2Cl)C1 (configuration not stated)	D2 PAM-2 60 (no result: D2 PAM-1, D2 ag-1, D2 antagonist)
Cc1cccc(Nc2nc(N3CCOCC3)nc(N3CCOCC3)n2)c1	none
COc1ccc(C2CC(=O)c3cc(-c4nc(-c5cccc(Cl)c5)cs4)c(=O)[nH]c3C2)cc1OC (configuration not stated)	none (no result: D2 PAM-2, D2 antagonist, D2 ag-2)
CCOc1ccc(C(=O)Nc2ccc3nc(SCC(=O)N4CCc5ccccc54)sc3c2)cc1	none (no result: D2 PAM-2, D2 antagonist, D2 ag-2)
CCOc1ccc(N2C(=O)CN=C2Nc2ccccc2Cl)cc1	none
Brc1ccccc1OCCCCN1CCCCC1	D2 antagonist 76
O=C(NCCC1=CCCCC1)C1CCN(c2nnc(-n3cccc3)s2)CC1	D2 antagonist 48
Cn1c(-c2ccc(Br)cc2)cnc1NCc1cccnc1	D2 antagonist 42.9
Cc1ccc2c(=O)c(C(=O)c3ccc(F)cc3)cn(CC(=O)NCc3ccco3)c2n1	D2 antagonist 33.1
CCc1ccccc1NC(=O)Cn1nnc(C(=O)NCc2cccc(OC)c2)c1N	D2 PAM-1 70! (no result: D2 antagonist)
CC1CC(C)CN(CCCNC(=O)Cn2ncc3c(=O)oc4ccccc4c32)C1 (configuration not stated)	none
O=C(NNC1=Nc2cccc3cccc1c23)c1ccc(Br)cc1	D2 antagonist 83.4
Cc1ccc(S(=O)(=O)Nc2ccc3c(c2)nc(CCN2CCCC2)n3C)cc1	D2 antagonist 39
CC(C)c1nc2ccc(C(=O)NCCCN3CCN(c4ccccc4F)CC3)cc2o1	none (no result: D2 ag-1, D2 PAM-2, D2 antagonist, D2 ag-2)
CCOC(=O)N1CCC(Nc2c(Nc3ccc(C)c(C)c3)c(=O)c2=O)CC1	D2 antagonist 57
CC1CCC/C(=N/Nc2nc3ccccc3s2)C1 (configuration not stated)	none
C=CCN1C(=O)C(CC(=O)O)SC1=Nc1ccc(N=Nc2ccccc2)cc1 (configuration not stated)	D2 PAM-1 39
CCOc1ccc2nc(N3CCCC(C(=O)Nc4ccc(OC)cc4)C3)sc2c1 (configuration not stated)	none (no result: D2 PAM-2, D2 antagonist, D2 ag-2)
O=C(CN1C(=O)S/C(=C\c2cccs2)C1=O)Nc1ccc(C(=O)O)c(O)c1	D2 antagonist 40
Cc1ccc(CSc2sc(C(=O)c3ccccc3)c(N)c2C#N)cc1	none
Cc1ccc(N2CC(NC(=O)c3ccc(S(=O)(=O)N4CCCC4)cc3)CC2=O)cc1 (configuration not stated)	none (no result: D2 PAM-2, D2 antagonist, D2 ag-2)
CN(C(=O)N1CCN(c2ccccn2)CC1)c1ccccc1	D2 antagonist 39
CCOc1ccc(N2C(=O)CC(NC3CCCCNC3=O)C2=O)cc1 (configuration not stated)	D2 antagonist 45
CCCOc1ccc(CNC(=O)C(CC)n2nc(C)c3sc4ccccc4c3c2=O)cc1 (configuration not stated)	none (no result: D2 PAM-2, D2 antagonist, D2 ag-2)
Cc1ccc(OCc2cc(C(=O)N(C)Cc3nccn3C)no2)cc1C	none
CS(=O)(=O)N(CC(=O)Nc1cccc([N+](=O)[O-])c1)c1ccccc1	none
COc1cccc(-c2ccc(-c3noc(-c4ccccc4F)n3)c(OC)n2)c1	D2 antagonist 39.8
N#C/C(C(N)=O)=c1/ccc2c(c1)N1C3=C(CCCC3)CC3CCCCC31N=2 (configuration not stated)	none
Cc1cc2c(cc1S(=O)(=O)N(CCN(C)C)Cc1ccccc1)OCC(=O)N2	none (no result: D2 PAM-2, D2 antagonist, D2 ag-2)
Cc1ccc(S(=O)(=O)N2CCCCC2)cc1NC(=O)COC(=O)c1c(F)cccc1F	D2 PAM-1 30.9
O=C(Nc1ccccc1)NC1CCN(Cc2c(F)cccc2Cl)CC1	none
CCc1ccc(NC(=O)N(Cc2cccnc2)Cc2ccco2)cc1	D2 PAM-1 32
CCC(=O)N1CCc2cc(OC)c(OC)cc2C1COc1ccc(C(=O)OC)cc1 (configuration not stated)	D2 PAM-1 40
C=C(C)c1cccc(C(C)(C)NC(=O)NCc2ccncc2)c1	D2 antagonist 34.5
COc1ccccc1CCC(=O)OCC(=O)Nc1cc(S(=O)(=O)N2CCOCC2)ccc1C	D2 antagonist 33.0
OCC[C@@H]1C[C@@H](O)[C@H](O)[C@]2(OCCCc3ccccc32)O1	none
COc1cc(OC)cc(C(=O)NCc2ccc3c(c2)CCN3C(=O)c2ccccc2)c1	none (no result: D2 PAM-2, D2 antagonist, D2 ag-2)
CCCCOC(=O)c1cccc(NC(=O)c2cc3ccccc3o2)c1	none (no result: D2 ag-1, D2 PAM-2, D2 antagonist, D2 ag-2)
O=C1C(Cl)=C(N2CCN(Cc3ccccc3)CC2)C(=O)N1c1ccccc1	D2 antagonist 37
